Results reported in PubChem BioAssay AID588689 (Southern Research Specialized Biocontainment Screening …, 2011).
In all, about 340,000 compounds went through this assay and about 1,000 (0.29%) were called active. Rule as the data show it: inconclusive = inhibition above about 29% without an active follow-up result; inactive = below that. A selection follows. Results with a measured potency or affinity are listed apart.

Biological target: Genome polyprotein (Dengue virus type 2 (strain 16681-PDK53)) (UniProt P29991)
Test: flavivirus cap methylation enzyme inhibition – biochemical, confirmation dose response, primary screen (AID 588689)
Details: Dengue-2 NS5 methyltransferase capping enzyme assay, at 25 µM, stronger effect = higher value
[1] = measured here: pilot screen replicate inhibition

| SMILES | inhibition | inhibition [1] [%] |
| --- | --- | --- |
| Cc1cc(C)c(NC(=O)CN2C(=O)NC3(CCCCC3)C2=O)c(C)c1 | -3.21% (inactive) | – |
| Cc1cccc(NC(=O)CN(C)S(=O)(=O)c2ccc(-c3ccc(=O)[nH]n3)s2)c1C | -3.18% (inactive) | – |
| CC(=O)CC(=O)NC1CCc2ccccc21 (stereo unspecified) | -2.7% (inactive) | – |
| CCOc1ccc(C(=O)c2ccccc2C(=O)O)cc1OCC | -7.73% (inactive) | – |
| CC1=CC(=O)C(C(C)C)=C/C1=N/OS(=O)(=O)c1ccccc1 | -4.66% (inactive) | – |
| CC1(C)SC(=S)N(/N=C/c2ccccc2)C1N(O)C(=O)Nc1ccc([N+](=O)[O-])cc1 (stereo unspecified) | -1.56% (inactive) | – |
| COc1ccccc1N(/N=C1\Sc2ccccc2C1=O)C(C)=O | 0.77% (inactive) | – |
| COc1ccccc1N(C(C)=O)c1nc(C)cc(C)c1C#N | -9.48% (inactive) | – |
| CC(=O)N(C1=C(N2CCOCC2)C(=O)c2ccccc2C1=O)c1ccc(C(=O)O)cc1 | 24.1% (inactive) | – |
| CC(=O)N(c1ccccc1)C1CCCC1 | -5.78% (inactive) | – |
| CC(=O)N(C1=C(N)C(=O)c2ccccc2C1=O)c1ccccc1 | -4.08% (inactive) | – |
| CC(=O)N(C1=C(O)c2ccccc2C(=O)C1=O)C1CCCCC1 | 4.86% (inactive) | – |
| CC(C)CCCN1C(Nc2ccccc2)=NC[C@@H]1C | -8.02% (inactive) | – |
| O=C(COC(=O)/C=C/c1ccc(C(F)(F)F)cc1)NCc1ccco1 | 1.3% (inactive) | – |
| COc1ccccc1NC(=O)CN1C(=O)COc2ccc(S(=O)(=O)N3CCCCCC3)cc21 | -3.55% (inactive) | – |
| COc1cccc(C(=O)Nn2c(-c3cccs3)nc3ccccc3c2=O)c1OC | -3.56% (inactive) | – |
| O=C(NCc1ccccn1)c1ccc(Cn2cc(C(F)(F)F)ccc2=O)cc1 | -5.74% (inactive) | – |
| Cn1c(=O)c2c(ncn2CC(=O)N2CCc3ccccc3C2)n(C)c1=O | -0.55% (inactive) | – |
| CCCC[C@@H]1C=C(C(=O)O)[C@H](c2ccc(Cl)cc2)N1S(=O)(=O)c1ccc(C)cc1 | 9.27% (inactive) | 1.23 |
| CCc1ccc([C@@H]2CC=C(C(=O)O)[C@H](c3ccccc3)N2S(=O)(=O)c2ccc(C)cc2)cc1 | 15.1% (inactive) | – |
| CCCCC[C@@H]1C=C(C(=O)O)[C@H](c2ccc(C)cc2)N1S(=O)(=O)c1ccc(C)cc1 | 10.4% (inactive) | – |
| CCc1ccc([C@@H]2CC=C(C(=O)O)[C@H](c3ccc(F)cc3)N2S(=O)(=O)c2ccc(C)cc2)cc1 | 15.9% (inactive) | – |
| Cc1ccc(S(=O)(=O)N2[C@@H](c3ccccc3)C(C(=O)O)=CC[C@H]2c2ccc(Cl)cc2)cc1 | 13.2% (inactive) | – |
| Cc1ccc([C@H]2C(C(=O)O)=CC[C@@H](c3ccc(Cl)cc3)N2S(=O)(=O)c2ccc(C)cc2)cc1 | 23.2% (inactive) | 7.95 |
